This passage reports composite z-score, composite Z-score and z-score results from PubChem BioAssay.

One assay has as its target Albumin (Bos taurus) (UniProt P02769). The assay is described as follows: bovine serum albumin binders on microarray, profiling panel, artefact control for SMM control protein annotation, biochemical, small-molecule microarray, Alexa647 label, 635/667 nm fluorescence (AID 1118).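 Also: score merges 667 nm emission intensity and signal-to-noise per printed compound spot.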 The following applies: BSA-A647 binding, fluorescence 635 nm, higher = more signal.
Assay [1] in a line: small-molecule microarray binders of probe aXIP, primary screen, biochemical, NeuroSMM set, 635/667 nm fluorescence (AID 1119).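 Also: probe is the protein aXip251-270 applied at 1 µg/mL to compound-printed slides; binding of probe to printed compounds measured as 667 nm fluorescence plus signal to noise.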 The conditions noted are these: higher = more signal, called active from +8 up or from −8 down.
Assay [2] can be described thus: small-molecule binders of probe aNOTCH3, primary screen, biochemical, small-molecule microarray, 635/667 nm fluorescence (AID 1120).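 Also: probe is a biotin-tagged antibody raised against NOTCH3 rather than NOTCH3 protein; score merges spot fluorescence near 667 nm with spot signal to noise.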 The following applies: higher = more signal.
Assay [3] is described as follows: small-molecule binders of probe aNOTCH2, primary screen, biochemical, small-molecule microarray, 635/667 nm fluorescence (AID 1121).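 Also: score merges feature fluorescence read at 667 nm with its signal to noise.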 The following applies: higher = more signal.
The target in assay [4] is Carbonic anhydrase 2 (Homo sapiens) (UniProt P00918). The assay can be described thus: CAII small-molecule binders, profiling panel, biochemical, small-molecule microarray, Alexa647-labelled CAII (AID 1122). The following applies: CAII-A647 binding fluorescence, higher = more signal.
Assay [5] is described as follows: COS7 lysate on small-molecule microarray, probe aHis, 635 nm (AID 1123).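 Also: z-score combines 667nm fluorescence intensity with signal-to-noise per printed compound spot.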 The following applies: COS7 cell lysate, fluorescence, higher = more signal.
Assay [6] in a line: compound binding in COS7 lysate, probe aLAP1, primary screen, cell lysate, small-molecule microarray (AID 1124).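 Also: lysate comes from COS7 cells expressing LAP1 and is applied at 0.3 µg/mL; score merges spot fluorescence near 667 nm with signal-to-noise over triplicate slides.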 The conditions noted are these: probe aLAP1, fluorescence, higher = more signal.
The subject of another assay is Sam68 (KHDRBS1). The assay can be described thus: Sam68 small-molecule binders, primary screen, biochemical, small-molecule microarray, 635 nm fluorescence (AID 1125).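 Also: score merges 667 nm channel intensity with signal to noise over triplicate slides.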 The following applies: small-molecule microarray binding, higher = more signal.
The test system of assay [7] is Chordin-like protein 2 (CHRDL2). The assay can be described thus: CHRDL2 small-molecule binders, primary screen, biochemical, small-molecule microarray, 635 nm fluorescence (AID 1126).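 Also: printed compound slides probed with Chrdl2 protein at 4 µg/mL for 1 h at 4 C; score merges 667 nm emission intensity with signal to noise over three replicate slides.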 The conditions noted are these: small-molecule microarray binding, fluorescence 635 nm; higher = more signal.
The target in assay [8] is Concanavalin-A (Canavalia ensiformis) (UniProt P02866). The assay can be described thus: ConA small-molecule binders, primary screen, artefact control for SMM control protein annotation, biochemical, small-molecule microarray, Alexa647 label, 635 nm (AID 1127).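 Also: z combines 667 nm emission intensity with signal-to-noise across three replicate slides.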 The following applies: ConA-A647 binding fluorescence, higher = more signal.
Chain of Concanavalin-A (Canavalia ensiformis) (P02866 whole entry, looked up): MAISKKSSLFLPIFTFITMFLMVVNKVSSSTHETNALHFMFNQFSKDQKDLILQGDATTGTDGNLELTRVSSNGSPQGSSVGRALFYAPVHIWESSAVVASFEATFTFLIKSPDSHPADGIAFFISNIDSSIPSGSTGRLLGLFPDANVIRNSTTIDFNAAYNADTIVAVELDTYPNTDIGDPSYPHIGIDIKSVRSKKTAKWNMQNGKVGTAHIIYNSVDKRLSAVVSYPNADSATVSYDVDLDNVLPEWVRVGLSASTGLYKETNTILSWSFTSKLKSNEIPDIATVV
Assay [9] in a line: anti-His antibody binders, primary screen, artefact control for SMM control protein annotation, biochemical, small-molecule microarray, 635 nm fluorescence (AID 1128).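 Also: score merges feature fluorescence with signal-to-noise for each printed compound spot.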 The following applies: anti-His Alexa647 antibody binding, higher = more signal.
For assay [10], the system named is Human papillomavirus type 1a E7 protein (residues 1-88). The assay is described as follows: HPV1a E7 small-molecule binders, primary screen, biochemical, small-molecule microarray, residues 1-88, 635 nm (AID 1129). The conditions noted are these: small-molecule microarray binding, fluorescence 635 nm; higher = more signal.
Assay [11] addresses Focal adhesion kinase 1 (Homo sapiens) (UniProt Q05397). The assay can be described thus: small-molecule microarray binders of FAK, primary screen, biochemical, 635/667 nm fluorescence, BSA, DTT (AID 1130).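 Also: composite of spot emission at 667 nm and signal to noise over triplicate slides.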 The following applies: PTK2 binding, 635 nm fluorescence, higher = more signal.
The test system of assay [12] is Fibrinogen (Alexa647-labelled). The assay is described as follows: fibrinogen binders on compound microarrays, profiling panel, artefact control for SMM control-protein annotation, biochemical, small-molecule microarray, 635/667 nm fluorescence (AID 1131).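 Also: z-score merges 667 nm fluorescence with per-spot signal-to-noise over triplicate slides.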 The conditions noted are these: fibrinogen-A647 binding fluorescence, higher = more signal.
Assay [13] addresses Follistatin (Homo sapiens) (UniProt P19883). The assay is described as follows: follistatin binders on small-molecule microarrays, primary screen, biochemical, small-molecule microarray, 635/667 nm fluorescence (AID 1132). The following applies: FST binding, 635 nm fluorescence, higher = more signal.
For assay [14], the target named is Fibroblast growth factor 2 (Homo sapiens) (UniProt P09038). The assay can be described thus: FGF2 binders on small-molecule microarrays, primary screen, biochemical, small-molecule microarray, 635/667 nm fluorescence (AID 1133). The following applies: small-molecule microarray binding, FGF2, fluorescence 635/667; higher = more signal.
Chain of Fibroblast growth factor 2 (Homo sapiens) (P09038 whole entry, looked up): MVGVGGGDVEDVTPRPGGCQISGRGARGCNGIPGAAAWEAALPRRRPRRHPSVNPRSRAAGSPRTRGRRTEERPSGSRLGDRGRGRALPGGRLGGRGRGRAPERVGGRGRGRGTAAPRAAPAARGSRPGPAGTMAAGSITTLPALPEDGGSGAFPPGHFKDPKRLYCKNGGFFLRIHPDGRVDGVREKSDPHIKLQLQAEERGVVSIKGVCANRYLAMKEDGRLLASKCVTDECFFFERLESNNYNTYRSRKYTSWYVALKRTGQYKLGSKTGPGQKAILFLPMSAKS
Assay [15] in a line: mitochondrial membrane potential change in A549 cells, profiling panel, cell-based, JC-1 fluorescence, basal, 24 h, 100 nL (AID 1138).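 Also: A549 lung adenocarcinoma cells under basal conditions with no added stimulus; test concentration not given here.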 The conditions noted are these: higher = more signal.
In another assay the test system is Lefty1. The assay is described as follows: Lefty1 binders on small-molecule microarrays, primary screen, biochemical, small-molecule microarray, 635/667 nm fluorescence (AID 1139). The conditions noted are these: small-molecule microarray binding, fluorescence 635/667; higher = more signal.
The test system of assay [16] is wheat germ agglutinin (Triticum aestivum), Alexa647-labelled. The assay can be described thus: wheat germ agglutinin binders on compound microarrays, profiling panel, artefact control for SMM control-protein annotation, biochemical, small-molecule microarray, 635/667 nm fluorescence (AID 1140).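 Also: score merges 667 nm feature emission with signal to noise over triplicate slides.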 The following applies: WGA-A647 binding, 635 nm fluorescence, higher = more signal.

Assay [17] has as its target Luciferin 4-monooxygenase (Photinus pyralis) (UniProt P08659). The assay can be described thus: firefly luciferase enzyme inhibitors, primary screen, biochemical, luminescence, purified enzyme, 2006 set (AID 1141).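 Also: cell-free assay with purified firefly luciferase at 100 ng per well in PBS; test concentration not given here.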 The conditions noted are these: SteadyGlo luminescence, 30 min, higher = more signal, called active from +8 up or from −8 down.

Activity calls are given as the source filed them.

Chain of Focal adhesion kinase 1 (Homo sapiens) (Q05397 whole entry, looked up): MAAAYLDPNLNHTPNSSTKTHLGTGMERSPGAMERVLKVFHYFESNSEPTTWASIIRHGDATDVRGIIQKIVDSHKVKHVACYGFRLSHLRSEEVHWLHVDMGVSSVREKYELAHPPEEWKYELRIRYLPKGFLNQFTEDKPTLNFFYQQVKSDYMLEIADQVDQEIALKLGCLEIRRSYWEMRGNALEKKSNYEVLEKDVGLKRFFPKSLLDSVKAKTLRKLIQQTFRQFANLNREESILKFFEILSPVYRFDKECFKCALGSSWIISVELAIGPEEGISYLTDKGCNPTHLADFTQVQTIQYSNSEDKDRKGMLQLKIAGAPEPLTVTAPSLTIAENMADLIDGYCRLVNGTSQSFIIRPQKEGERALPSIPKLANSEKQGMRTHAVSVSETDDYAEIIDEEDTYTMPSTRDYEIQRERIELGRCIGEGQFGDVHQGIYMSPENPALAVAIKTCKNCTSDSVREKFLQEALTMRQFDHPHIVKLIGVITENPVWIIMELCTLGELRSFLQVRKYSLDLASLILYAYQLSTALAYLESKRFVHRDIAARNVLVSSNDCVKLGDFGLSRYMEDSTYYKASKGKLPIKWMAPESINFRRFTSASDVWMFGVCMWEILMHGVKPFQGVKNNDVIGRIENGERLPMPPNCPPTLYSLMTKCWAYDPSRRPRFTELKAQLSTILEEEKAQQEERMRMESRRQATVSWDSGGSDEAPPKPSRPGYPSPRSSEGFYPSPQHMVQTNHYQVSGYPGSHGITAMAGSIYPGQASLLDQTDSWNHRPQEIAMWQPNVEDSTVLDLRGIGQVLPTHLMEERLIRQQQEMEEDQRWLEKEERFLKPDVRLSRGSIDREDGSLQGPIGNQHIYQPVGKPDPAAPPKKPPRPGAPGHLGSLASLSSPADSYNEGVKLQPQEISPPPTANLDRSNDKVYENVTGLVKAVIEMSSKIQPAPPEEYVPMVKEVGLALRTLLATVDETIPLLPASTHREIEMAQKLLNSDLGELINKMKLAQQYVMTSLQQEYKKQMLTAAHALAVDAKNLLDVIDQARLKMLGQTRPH
Chain of Follistatin (Homo sapiens) (P19883 whole entry, looked up): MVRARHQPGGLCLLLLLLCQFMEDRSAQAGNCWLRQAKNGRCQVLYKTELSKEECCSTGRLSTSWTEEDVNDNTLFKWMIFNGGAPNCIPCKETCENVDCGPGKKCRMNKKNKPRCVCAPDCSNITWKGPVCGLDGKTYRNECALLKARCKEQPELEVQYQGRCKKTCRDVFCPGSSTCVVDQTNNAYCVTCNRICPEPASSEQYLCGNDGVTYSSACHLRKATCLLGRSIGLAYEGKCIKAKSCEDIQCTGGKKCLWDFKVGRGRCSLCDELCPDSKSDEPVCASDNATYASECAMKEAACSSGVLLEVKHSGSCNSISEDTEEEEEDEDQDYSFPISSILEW
Chain of Luciferin 4-monooxygenase (Photinus pyralis) (P08659 whole entry, looked up): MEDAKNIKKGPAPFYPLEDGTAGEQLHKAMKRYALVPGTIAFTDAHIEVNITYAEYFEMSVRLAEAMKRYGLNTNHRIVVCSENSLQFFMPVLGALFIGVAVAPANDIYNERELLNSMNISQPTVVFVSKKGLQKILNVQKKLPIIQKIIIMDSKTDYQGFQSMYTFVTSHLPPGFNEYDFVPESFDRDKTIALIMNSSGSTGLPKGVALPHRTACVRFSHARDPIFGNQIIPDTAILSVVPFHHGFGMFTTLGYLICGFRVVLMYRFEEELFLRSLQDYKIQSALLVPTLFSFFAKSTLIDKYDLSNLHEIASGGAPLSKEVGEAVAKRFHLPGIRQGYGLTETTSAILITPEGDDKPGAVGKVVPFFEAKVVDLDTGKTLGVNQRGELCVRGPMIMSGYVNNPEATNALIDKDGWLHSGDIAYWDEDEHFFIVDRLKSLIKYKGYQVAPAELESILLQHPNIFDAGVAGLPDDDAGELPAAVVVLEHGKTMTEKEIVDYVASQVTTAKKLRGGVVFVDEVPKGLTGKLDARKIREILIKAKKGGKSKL
Chain of Albumin (Bos taurus) (P02769 whole entry, looked up): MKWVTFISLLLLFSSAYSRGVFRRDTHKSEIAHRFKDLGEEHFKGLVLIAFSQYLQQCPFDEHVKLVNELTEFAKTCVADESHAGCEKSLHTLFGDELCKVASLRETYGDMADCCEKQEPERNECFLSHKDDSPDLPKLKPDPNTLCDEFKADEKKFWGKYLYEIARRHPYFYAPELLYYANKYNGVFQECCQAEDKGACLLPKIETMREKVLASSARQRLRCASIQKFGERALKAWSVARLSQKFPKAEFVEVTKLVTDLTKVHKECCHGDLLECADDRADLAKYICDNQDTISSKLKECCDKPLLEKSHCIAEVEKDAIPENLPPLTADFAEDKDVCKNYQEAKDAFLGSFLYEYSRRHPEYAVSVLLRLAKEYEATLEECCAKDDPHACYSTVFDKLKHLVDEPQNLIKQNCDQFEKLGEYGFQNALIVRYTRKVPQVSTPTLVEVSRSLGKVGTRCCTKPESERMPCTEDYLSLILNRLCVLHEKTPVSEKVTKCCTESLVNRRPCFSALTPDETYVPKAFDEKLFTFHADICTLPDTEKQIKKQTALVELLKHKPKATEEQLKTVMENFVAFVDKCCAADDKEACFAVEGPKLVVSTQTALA

As for `O=C1OCCC=C[C@H]2OC34C=CCN(Cc5ccccc5)C(=O)[C@H]3N(CCO)C(=O)[C@@H]4C12` (stereo not given in full), the composite z-score with Albumin (Bos taurus) was -0.121; in [2], -0.0967; in assay [3] it was -0.19; in [4] it was 0.459; in assay [5], -0.59; in [6], -0.227. Besides, the composite z-score in the assay with Sam68 (KHDRBS1) was -1.04; in assay [7], -0.849; in [8] it was -1.18; in assay [9], -0.954; in assay [10] it was -1.18; in assay [11], -0.616. Besides, the composite z-score was -1.89 in assay [12]; -1.21 in assay [13]; -0.379 in assay [14]; -0.705 in the assay on Lefty1; -2.09 in [16]. For the same compound, the composite Z-score in assay [1] was -0.141 (inactive). Also, the values for the z-score in assay [15] and in assay [17] were 0.252 and -0.678 (inactive), respectively.
With `Cc1ccc(N2C(=O)c3ccccc3[C@](C)(C(=O)NCC(C)C)[C@@H]2c2ccc(CO)cc2)nc1`, the composite z-score was -1.09 with Albumin (Bos taurus); -0.278 in assay [2]; -0.126 in assay [3]; 0.265 in [4]; 0.437 in assay [5]; -0.115 in assay [6]. For the same compound, the composite z-score with Sam68 (KHDRBS1) was -0.68; in assay [7] it was -0.233; in assay [8], -1.92; in [9], -1.02; in assay [10], -1.2; in [11] it was -1.04. Besides, the composite z-score in [12] is -1.43; in [13], -0.125; in [14] it was -0.671; in the assay on Lefty1, -0.589; in assay [16] it was 0.0574. For the same compound, the composite Z-score in [1] is 0.917 (inactive). For the same compound, the z-score in assay [15] is -0.393; in assay [17], 0.525 (inactive).
Regarding `O=C(CS)NCCCCCNC(=O)[C@H]1C[C@H]2C(=O)N[C@@H](Cc3ccccc3)C(=O)N2[C@H]1c1ccc(O)cc1`, the composite z-score with Albumin (Bos taurus) was 0.237; in assay [2], 0.114; in assay [3], -0.0598; in [4], 0.436; in [5] it was 0.704; in [6], 0.393. Also, the composite z-score in the assay on Sam68 (KHDRBS1) was 1.32; in assay [7], 0.905; in assay [8], 1.17; in assay [9], 1.58; in assay [10] it was 1.06; in [11], 0.485. In addition, the composite z-score in [12] came out at 0.948; in assay [13], 1.43; in [14] it was 1.14; with Lefty1, 0.854; in assay [16], 1.21. Besides, in [1], the composite Z-score was -0.65 (inactive). Further, the z-score was -0.586 in assay [15] and -2.91 (inactive) in assay [17].
As for `COc1ccc(C(O)C2C=CC3C(=O)N(C)C(=O)C3N2N2CCCCC2)cc1OCc1ccccc1` (stereo not given), the composite z-score in the assay with Albumin (Bos taurus) is 0.728; in assay [2], 0.13; in assay [3] it was -0.0546; in assay [4], 0.38; in [5] it was 1.71; in assay [6], 0.445. In addition, the composite z-score in the assay with Sam68 (KHDRBS1) is 1.29; in assay [7], -0.651; in [8], 1.12; in assay [9], 1.31; in assay [10], 1.2; in [11], 0.391. Further, the composite z-score in [12] was 0.838; in [13], 0.795; in assay [14], -0.444; in the assay with Lefty1 it was -0.24; in assay [16], 0.951. Moreover, in [1], the composite Z-score was 0.248 (inactive). Besides, the z-score was 0.0785 in assay [15] and -0.381 (inactive) in [17].
As for `C[C@@H]1CC[C@H]2C(=O)N3[C@@H](CC[C@@H](C)[C@@H]3c3cccc(N4CCOCC4)c3)C(=O)N2[C@H]1c1cccc(N2CCOCC2)c1`, the composite z-score in the assay with Albumin (Bos taurus) is 0.0915; in [2], -0.344; in assay [3], -0.217; in assay [4] it was 0.477; in [5] it was 0.8; in assay [6], 0.581. Besides, the composite z-score in the assay with Sam68 (KHDRBS1) amounted to 0.594; in assay [7], 0.902; in [8], 1.04; in assay [9] it was 0.181; in [10], 0.978; in assay [11], 0.0379. Also, the composite z-score in assay [12] came out at 0.815; in assay [13], 1.16; in [14], 1.16; with Lefty1, 1.47; in assay [16], 0.964. Also, the composite Z-score in assay [1] was -0.354 (inactive). Moreover, the z-score in assay [15] is 1.05; in assay [17] it was -1.23 (inactive).
`COCCOC(=O)N1C(=O)[C@@]2(c3cc(C#CCNC(N)=O)ccc31)[C@H](c1ccccc1OCCO)N1[C@H](c3ccccc3)[C@H](c3ccccc3)OC(=O)[C@H]1[C@@H]2C(=O)NC[C@H](O)c1ccccc1`: the composite z-score is 0.679 with Albumin (Bos taurus); 0.163 in [2]; -0.113 in [3]; 0.681 in assay [4]; 2.12 in assay [5]; 0.717 in assay [6]. Moreover, the composite z-score in the assay with Sam68 (KHDRBS1) is 1.28; in assay [7] it was 0.0781; in [8], 1.08; in assay [9], 1.06; in assay [10], 1.2; in [11] it was 0.499. Moreover, the composite z-score is 0.943 in assay [12]; 1.28 in assay [13]; 0.472 in assay [14]; 0.688 with Lefty1; 0.832 in [16]. For the same compound, in assay [1], the composite Z-score is 0.25 (inactive). Also, the z-score in assay [15] was -1.31; in assay [17], 0.311 (inactive).
Consider `CO[C@H]1O[C@H](CO)[C@@H](OC(=O)Nc2ccc3c(c2)OCO3)[C@H](OC(=O)Nc2ccccc2)[C@@H]1OC(=O)Nc1ccccc1`, for which the composite z-score in the assay with Albumin (Bos taurus) is 0.792; in assay [2], -0.004; in assay [3], -0.0952; in assay [4], 0.743; in assay [5], 3; in assay [6], 0.982. The composite z-score in the assay with Sam68 (KHDRBS1) is 1.29; in assay [7], -0.0509; in [8], 1.09; in assay [9] it was 1.79; in assay [10] it was 1.22; in assay [11], 1.02. The composite z-score in assay [12] came out at 0.968; in assay [13], 1.41; in assay [14], 1.83; in the assay with Lefty1, 0.823; in [16] it was 0.497. The composite Z-score in assay [1] is 0.0474 (inactive). Further, the z-score in assay [15] is 0.187; in [17], -0.899 (inactive).
As for `CCOC(=O)C[C@H]1[C@H](OC(=O)c2ccccc2-c2ccccc2)[C@@H](NC(=O)c2ccc(-c3ccccc3)cc2)c2cc(OCCCO)ccc2N1C(=O)Cc1ccc(OC)cc1`, the composite z-score in the assay with Albumin (Bos taurus) was 0.0867; in assay [2], 0.0193; in assay [3] it was -0.0759; in [4], -0.0176; in assay [5], 0.416; in [6], -0.0563. Moreover, the composite z-score in the assay on Sam68 (KHDRBS1) was 0.406; in assay [7], 0.335; in [8] it was 0.398; in [9], -0.293; in assay [10] it was -0.301; in assay [11], 0.371. For the same compound, the composite z-score in assay [12] was 0.411; in assay [13], 0.362; in assay [14] it was 0.487; in the assay with Lefty1, 0.566; in assay [16] it was -0.12. The composite Z-score in assay [1] is 0.0368 (inactive). Moreover, the z-score in [15] was 0.78; in assay [17] it was 0.393 (inactive).
